# Source: ChEMBL document CHEMBL1961873, “Compounds: GSK PKIS; Assays: Nanosyn kinase panel” (2012)
# What was measured:
# [1] = molecular target: Tyrosine-protein kinase SYK (Homo sapiens) (UniProt P43405); settings: at 1 µM
# [2] = molecular target: T1, Tyrosine-protein kinase Tec (Homo sapiens) (UniProt P42680); settings: at 0.1 µM
# T1 sequence (whole entry): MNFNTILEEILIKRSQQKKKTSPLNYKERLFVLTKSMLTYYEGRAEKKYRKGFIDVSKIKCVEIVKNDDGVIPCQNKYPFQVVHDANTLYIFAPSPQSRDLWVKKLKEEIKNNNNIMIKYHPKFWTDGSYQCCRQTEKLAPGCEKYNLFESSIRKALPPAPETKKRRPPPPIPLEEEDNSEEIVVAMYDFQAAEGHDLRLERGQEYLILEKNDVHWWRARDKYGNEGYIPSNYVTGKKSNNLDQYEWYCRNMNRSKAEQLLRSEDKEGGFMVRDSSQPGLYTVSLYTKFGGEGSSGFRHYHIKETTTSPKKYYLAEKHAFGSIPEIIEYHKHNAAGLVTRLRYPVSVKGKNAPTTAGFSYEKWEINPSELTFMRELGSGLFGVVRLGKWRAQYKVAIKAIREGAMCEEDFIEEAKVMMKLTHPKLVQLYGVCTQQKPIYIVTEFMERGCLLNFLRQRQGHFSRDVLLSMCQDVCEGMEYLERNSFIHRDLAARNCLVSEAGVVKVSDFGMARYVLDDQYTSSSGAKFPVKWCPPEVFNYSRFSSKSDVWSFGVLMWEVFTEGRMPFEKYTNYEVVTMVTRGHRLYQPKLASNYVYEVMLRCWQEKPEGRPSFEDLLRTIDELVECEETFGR
# [3] = molecular target: T1, Tyrosine-protein kinase Tec (Homo sapiens); settings: at 1 µM
# [4] = molecular target: Angiopoietin-1 receptor (Homo sapiens) (UniProt Q02763); settings: at 0.1 µM
# Angiopoietin-1 receptor (Homo sapiens), sequence (Q02763 whole entry): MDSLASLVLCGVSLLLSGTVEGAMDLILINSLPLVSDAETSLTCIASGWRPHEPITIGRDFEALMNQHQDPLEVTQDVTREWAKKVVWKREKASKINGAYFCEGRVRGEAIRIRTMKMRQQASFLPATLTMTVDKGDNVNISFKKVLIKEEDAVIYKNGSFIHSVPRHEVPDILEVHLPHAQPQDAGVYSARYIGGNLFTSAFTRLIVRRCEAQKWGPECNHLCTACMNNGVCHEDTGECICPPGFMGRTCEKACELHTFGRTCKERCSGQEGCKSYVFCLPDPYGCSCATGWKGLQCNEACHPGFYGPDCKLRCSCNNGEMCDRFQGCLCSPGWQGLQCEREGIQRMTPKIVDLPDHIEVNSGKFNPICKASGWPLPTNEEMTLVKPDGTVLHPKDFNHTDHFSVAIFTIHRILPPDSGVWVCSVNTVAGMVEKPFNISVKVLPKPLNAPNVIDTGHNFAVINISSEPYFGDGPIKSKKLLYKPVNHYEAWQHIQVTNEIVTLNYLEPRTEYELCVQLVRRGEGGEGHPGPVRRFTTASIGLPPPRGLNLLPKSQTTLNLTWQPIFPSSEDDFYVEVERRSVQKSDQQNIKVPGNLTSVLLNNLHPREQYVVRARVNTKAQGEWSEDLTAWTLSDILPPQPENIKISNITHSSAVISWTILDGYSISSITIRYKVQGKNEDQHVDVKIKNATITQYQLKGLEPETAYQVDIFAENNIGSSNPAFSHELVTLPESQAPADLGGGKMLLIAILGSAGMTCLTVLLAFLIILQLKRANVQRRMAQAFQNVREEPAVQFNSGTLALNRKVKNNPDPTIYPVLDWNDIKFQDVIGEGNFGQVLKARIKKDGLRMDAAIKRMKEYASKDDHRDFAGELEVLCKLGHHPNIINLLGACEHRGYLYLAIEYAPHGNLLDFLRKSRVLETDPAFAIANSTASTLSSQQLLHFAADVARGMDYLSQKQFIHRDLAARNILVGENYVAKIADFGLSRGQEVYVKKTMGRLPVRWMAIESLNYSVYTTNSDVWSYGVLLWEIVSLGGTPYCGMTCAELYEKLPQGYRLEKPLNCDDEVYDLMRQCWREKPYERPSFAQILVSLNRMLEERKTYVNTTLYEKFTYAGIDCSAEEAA
# [5] = molecular target: Angiopoietin-1 receptor (Homo sapiens) (UniProt Q02763); settings: at 1 µM
# [6] = molecular target: T2, Non-receptor tyrosine-protein kinase TNK1 (Homo sapiens) (UniProt Q13470); settings: at 0.1 µM
# T2 sequence (whole entry): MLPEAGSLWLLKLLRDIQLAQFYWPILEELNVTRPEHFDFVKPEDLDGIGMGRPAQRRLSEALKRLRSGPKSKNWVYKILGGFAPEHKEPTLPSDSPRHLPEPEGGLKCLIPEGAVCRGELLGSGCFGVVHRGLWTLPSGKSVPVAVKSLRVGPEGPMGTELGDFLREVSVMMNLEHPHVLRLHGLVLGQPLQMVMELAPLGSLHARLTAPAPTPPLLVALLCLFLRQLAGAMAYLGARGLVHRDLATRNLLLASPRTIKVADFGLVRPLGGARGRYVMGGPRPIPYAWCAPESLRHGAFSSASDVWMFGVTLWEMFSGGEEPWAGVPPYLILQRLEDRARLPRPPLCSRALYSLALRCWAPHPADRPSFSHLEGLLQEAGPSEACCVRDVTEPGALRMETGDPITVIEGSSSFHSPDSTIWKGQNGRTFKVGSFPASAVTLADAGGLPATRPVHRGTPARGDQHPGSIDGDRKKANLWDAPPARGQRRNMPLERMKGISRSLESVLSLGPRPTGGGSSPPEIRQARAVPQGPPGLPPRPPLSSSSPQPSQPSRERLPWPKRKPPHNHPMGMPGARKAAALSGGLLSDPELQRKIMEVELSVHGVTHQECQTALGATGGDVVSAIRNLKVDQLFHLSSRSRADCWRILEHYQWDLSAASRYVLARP
# [7] = molecular target: T2, Non-receptor tyrosine-protein kinase TNK1 (Homo sapiens); settings: at 1 µM
# [8] = molecular target: Activated CDC42 kinase 1 (Homo sapiens) (UniProt Q07912); settings: at 0.1 µM
# Activated CDC42 kinase 1 (Homo sapiens), sequence (Q07912 whole entry, looked up): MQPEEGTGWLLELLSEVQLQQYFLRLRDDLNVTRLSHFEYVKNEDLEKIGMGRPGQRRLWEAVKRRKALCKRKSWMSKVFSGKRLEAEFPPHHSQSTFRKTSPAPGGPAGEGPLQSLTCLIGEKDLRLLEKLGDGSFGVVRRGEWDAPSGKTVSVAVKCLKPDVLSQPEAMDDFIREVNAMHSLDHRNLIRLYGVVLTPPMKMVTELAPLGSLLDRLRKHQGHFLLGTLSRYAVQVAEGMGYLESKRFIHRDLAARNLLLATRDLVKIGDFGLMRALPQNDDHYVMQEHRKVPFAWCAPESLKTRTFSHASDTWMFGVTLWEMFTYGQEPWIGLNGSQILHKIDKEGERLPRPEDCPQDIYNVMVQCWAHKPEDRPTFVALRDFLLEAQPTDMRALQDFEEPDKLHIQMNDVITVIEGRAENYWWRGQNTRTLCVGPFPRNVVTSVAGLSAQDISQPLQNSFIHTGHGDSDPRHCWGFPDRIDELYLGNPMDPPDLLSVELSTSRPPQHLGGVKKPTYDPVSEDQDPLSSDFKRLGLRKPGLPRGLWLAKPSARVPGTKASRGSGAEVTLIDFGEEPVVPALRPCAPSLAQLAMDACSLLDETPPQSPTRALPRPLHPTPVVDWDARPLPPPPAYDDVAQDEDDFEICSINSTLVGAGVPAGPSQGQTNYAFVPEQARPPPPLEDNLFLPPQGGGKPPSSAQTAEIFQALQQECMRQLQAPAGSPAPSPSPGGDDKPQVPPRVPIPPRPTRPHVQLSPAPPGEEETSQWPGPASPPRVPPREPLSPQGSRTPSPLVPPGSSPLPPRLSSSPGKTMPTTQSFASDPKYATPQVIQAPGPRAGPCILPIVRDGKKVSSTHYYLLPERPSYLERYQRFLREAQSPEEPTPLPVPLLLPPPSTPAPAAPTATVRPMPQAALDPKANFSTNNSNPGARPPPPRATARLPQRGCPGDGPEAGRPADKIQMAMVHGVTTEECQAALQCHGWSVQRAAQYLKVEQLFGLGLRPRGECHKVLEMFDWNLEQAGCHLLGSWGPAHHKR
# [9] = molecular target: Activated CDC42 kinase 1 (Homo sapiens) (UniProt Q07912); settings: at 1 µM
# [10] = molecular target: High affinity nerve growth factor receptor (Homo sapiens) (UniProt P04629); settings: at 0.1 µM
# High affinity nerve growth factor receptor (Homo sapiens), sequence (P04629 33-796 limits assumed): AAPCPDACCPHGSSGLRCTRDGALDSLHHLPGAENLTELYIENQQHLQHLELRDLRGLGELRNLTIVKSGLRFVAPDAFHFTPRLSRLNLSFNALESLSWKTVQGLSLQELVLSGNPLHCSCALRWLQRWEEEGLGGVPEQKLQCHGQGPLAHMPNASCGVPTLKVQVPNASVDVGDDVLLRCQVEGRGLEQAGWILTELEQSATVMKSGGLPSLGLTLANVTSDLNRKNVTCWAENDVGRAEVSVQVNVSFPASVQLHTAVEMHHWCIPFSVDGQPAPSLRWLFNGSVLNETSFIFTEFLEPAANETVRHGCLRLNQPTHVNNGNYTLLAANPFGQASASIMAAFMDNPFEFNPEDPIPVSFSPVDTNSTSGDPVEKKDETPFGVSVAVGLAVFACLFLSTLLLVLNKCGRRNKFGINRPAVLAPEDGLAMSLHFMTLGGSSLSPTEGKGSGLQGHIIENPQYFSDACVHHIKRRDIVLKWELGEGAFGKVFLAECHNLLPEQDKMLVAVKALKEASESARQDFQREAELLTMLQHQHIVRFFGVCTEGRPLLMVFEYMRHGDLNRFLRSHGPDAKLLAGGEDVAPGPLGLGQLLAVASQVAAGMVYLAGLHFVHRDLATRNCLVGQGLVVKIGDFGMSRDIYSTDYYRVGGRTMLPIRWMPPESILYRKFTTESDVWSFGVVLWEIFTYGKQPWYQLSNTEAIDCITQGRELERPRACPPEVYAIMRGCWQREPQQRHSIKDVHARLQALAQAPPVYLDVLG
# [11] = molecular target: High affinity nerve growth factor receptor (Homo sapiens) (UniProt P04629); settings: at 1 µM
# [12] = molecular target: BDNF/NT-3 growth factors receptor (Homo sapiens) (UniProt Q16620); settings: at 0.1 µM
# [13] = molecular target: BDNF/NT-3 growth factors receptor (Homo sapiens) (UniProt Q16620); settings: at 1 µM
# [14] = molecular target: NT-3 growth factor receptor (Homo sapiens) (UniProt Q16288); settings: at 0.1 µM
# NT-3 growth factor receptor (Homo sapiens), sequence (Q16288 32-839 limits assumed): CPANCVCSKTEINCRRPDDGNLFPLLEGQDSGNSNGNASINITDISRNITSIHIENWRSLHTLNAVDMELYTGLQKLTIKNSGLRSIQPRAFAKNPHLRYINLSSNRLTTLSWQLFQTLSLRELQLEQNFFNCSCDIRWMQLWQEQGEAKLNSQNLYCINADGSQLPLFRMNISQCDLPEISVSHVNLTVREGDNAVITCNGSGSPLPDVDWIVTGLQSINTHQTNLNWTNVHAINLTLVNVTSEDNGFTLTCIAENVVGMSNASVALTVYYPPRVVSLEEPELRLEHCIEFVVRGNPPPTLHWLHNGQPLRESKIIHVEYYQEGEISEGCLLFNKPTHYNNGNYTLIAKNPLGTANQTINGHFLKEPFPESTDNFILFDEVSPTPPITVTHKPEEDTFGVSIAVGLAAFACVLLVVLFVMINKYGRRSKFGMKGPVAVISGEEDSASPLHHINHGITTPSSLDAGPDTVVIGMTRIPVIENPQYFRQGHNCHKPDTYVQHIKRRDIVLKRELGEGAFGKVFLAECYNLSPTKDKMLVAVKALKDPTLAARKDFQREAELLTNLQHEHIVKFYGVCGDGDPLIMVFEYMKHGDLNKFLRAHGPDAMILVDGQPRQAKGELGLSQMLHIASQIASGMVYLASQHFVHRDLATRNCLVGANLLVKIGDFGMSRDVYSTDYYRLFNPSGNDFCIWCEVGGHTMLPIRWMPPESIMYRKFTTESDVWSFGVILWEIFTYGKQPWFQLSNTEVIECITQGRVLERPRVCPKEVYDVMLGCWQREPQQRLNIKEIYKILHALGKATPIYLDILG
# [15] = molecular target: NT-3 growth factor receptor (Homo sapiens) (UniProt Q16288); settings: at 1 µM
# [16] = molecular target: T3, Tyrosine-protein kinase TXK (Homo sapiens) (UniProt P42681); settings: at 0.1 µM
# T3 sequence (whole entry): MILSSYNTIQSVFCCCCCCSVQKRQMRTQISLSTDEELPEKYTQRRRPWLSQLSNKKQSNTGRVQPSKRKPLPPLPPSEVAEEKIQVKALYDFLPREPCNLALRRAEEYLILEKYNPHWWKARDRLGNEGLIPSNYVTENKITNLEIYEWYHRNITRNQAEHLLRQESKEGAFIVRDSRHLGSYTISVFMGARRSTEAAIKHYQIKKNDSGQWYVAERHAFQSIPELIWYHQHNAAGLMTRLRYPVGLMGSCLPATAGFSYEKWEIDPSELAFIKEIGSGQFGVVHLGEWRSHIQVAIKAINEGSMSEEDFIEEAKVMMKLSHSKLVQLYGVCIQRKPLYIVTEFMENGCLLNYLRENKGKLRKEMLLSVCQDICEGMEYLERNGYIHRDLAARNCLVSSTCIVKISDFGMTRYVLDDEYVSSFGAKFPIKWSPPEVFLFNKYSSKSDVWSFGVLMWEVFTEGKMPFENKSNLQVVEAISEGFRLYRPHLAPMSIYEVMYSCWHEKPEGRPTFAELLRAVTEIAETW
# [17] = molecular target: T3, Tyrosine-protein kinase TXK (Homo sapiens); settings: at 1 µM
# [18] = molecular target: Non-receptor tyrosine-protein kinase TYK2 (Homo sapiens) (UniProt P29597); settings: at 0.1 µM;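 note: each value is a mean of the inhibition readings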
# Non-receptor tyrosine-protein kinase TYK2 (Homo sapiens), sequence (P29597 whole entry): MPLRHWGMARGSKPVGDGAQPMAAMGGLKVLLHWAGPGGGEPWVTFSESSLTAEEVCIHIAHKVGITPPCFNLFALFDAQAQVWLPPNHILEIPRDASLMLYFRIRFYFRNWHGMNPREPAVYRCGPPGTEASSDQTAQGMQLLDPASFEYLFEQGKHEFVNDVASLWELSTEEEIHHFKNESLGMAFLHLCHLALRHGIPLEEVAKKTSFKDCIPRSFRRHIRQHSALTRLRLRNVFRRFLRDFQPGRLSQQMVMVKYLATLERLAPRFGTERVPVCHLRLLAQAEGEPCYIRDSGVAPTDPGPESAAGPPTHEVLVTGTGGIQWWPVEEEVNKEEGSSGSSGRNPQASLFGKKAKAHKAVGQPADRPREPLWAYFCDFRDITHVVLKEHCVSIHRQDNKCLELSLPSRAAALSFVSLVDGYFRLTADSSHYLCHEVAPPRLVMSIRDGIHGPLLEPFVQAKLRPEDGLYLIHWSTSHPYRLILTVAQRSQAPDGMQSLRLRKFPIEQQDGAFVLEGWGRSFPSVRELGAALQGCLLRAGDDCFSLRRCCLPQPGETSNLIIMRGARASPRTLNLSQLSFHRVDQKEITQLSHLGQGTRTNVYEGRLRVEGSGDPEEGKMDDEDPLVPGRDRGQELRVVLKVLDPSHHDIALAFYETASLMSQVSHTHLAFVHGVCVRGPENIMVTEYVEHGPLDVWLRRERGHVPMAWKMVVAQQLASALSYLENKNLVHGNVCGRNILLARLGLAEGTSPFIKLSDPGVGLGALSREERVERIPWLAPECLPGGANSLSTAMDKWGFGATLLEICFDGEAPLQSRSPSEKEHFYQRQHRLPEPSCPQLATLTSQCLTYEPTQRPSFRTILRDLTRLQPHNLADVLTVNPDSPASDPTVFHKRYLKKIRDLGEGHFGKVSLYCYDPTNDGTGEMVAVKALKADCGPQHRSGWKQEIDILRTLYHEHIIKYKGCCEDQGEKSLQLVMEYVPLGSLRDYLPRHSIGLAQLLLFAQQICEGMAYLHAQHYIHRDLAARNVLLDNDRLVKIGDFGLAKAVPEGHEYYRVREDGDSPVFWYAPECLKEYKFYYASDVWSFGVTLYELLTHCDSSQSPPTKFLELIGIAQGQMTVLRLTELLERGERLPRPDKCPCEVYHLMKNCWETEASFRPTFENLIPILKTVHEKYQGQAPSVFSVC
# [19] = molecular target: T4, Dual specificity protein kinase TTK (Homo sapiens) (UniProt P33981); settings: at 1 µM;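 note: reported figures are mean TTK inhibition at 1 µM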
# T4 sequence (whole entry): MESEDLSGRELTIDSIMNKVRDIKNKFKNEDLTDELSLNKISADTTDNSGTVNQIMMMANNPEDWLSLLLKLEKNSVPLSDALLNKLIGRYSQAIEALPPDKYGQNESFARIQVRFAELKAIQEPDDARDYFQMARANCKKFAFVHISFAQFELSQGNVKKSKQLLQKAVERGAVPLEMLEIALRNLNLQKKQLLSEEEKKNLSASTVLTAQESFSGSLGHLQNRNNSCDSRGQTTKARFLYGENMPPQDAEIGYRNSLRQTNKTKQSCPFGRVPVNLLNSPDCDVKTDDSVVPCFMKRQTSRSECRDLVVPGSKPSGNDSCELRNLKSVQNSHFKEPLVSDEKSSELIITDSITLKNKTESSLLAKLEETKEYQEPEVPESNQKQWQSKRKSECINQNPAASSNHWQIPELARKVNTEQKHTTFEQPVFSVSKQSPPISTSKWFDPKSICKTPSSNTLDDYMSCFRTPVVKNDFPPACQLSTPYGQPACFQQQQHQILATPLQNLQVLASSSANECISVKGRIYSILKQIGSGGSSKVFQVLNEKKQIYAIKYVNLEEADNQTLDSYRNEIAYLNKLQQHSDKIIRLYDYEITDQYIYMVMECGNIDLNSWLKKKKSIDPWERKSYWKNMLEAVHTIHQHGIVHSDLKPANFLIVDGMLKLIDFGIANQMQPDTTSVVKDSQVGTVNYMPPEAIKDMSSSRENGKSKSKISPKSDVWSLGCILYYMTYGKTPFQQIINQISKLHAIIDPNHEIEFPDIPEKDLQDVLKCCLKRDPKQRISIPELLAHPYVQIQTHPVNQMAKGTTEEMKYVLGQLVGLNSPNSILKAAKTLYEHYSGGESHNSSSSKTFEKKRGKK
# [20] = molecular target: T5, Aurora kinase A (Homo sapiens) (UniProt O14965); settings: at 0.1 µM;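 note: each reported value is a mean percent inhibition of Aurora-A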
# T5 sequence (whole entry): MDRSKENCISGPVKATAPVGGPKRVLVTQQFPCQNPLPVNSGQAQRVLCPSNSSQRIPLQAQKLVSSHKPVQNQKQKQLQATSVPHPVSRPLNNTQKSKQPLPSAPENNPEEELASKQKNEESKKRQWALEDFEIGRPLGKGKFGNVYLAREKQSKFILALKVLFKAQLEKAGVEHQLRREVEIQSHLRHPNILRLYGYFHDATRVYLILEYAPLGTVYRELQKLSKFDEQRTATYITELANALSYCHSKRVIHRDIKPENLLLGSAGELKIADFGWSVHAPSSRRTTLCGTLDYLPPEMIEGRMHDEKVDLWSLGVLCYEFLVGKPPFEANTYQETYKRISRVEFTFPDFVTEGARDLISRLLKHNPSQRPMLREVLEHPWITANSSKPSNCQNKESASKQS
Structure (SMILES),inhibition [1] [%],inhibition [2] [%],inhibition [3] [%],inhibition [4] [%],inhibition [5] [%],inhibition [6] [%],inhibition [7] [%],inhibition [8] [%],inhibition [9] [%],inhibition [10] [%],inhibition [11] [%],inhibition [12] [%],inhibition [13] [%],inhibition [14] [%],inhibition [15] [%],inhibition [16] [%],inhibition [17] [%],inhibition [18] [%],inhibition [19] [%],inhibition [20] [%]
CS(=O)(=O)CCNCc1coc(-c2ccc3ncnc(Nc4ccc(OCc5ccccc5)cc4)c3c2)c1,3.66,4.07,6.39,3.15,4.19,4.53,7.58,1.22,2.21,1.72,4.8,2,4.13,2.96,4.88,4.16,3.86,1.95,2.54,2.4
COC(=O)c1sc(-n2cnc3cc(OC)c(OC)cc32)cc1OCc1ccccc1C(F)(F)F,1.09,3.18,6.98,4.13,14.3,8.49,4.49,0.92,5.56,3.76,3.03,5.22,14.9,3.71,16.9,2.16,7.15,-1.4,17.2,4.18
CC1=C(C(=O)Nc2cc(Cl)c3[nH]ncc3c2)C(c2ccc(C(F)(F)F)cc2)CC(=O)N1 (stereo not given),1.05,3.36,6.05,4.83,5.04,4.45,3.87,0.65,2.37,3.77,2.71,2.52,3.55,3.39,6.01,2.42,1.68,-1.59,5.07,3.11
COc1ccc2c(-c3ccnc(Nc4cccc(OC(F)(F)F)c4)n3)cnn2n1,-3.35,6.32,11.9,1.4,4.58,9.21,45,1.32,3.83,4.63,11.1,2.97,7.33,2.73,12.3,2.09,5.53,-3.37,17.1,0.72
N#Cc1c(NC(=O)CN2CCOCC2)sc2c1CCCC2,-1.53,3.74,7.22,2.61,4.26,3.32,8.64,1.58,3.21,3.46,0.84,2.29,4.03,2.17,2.8,2.2,3.56,-1.25,12.8,2.73
CCc1nn2ncccc2c1-c1ccnc(NC2CC2)n1,2.4,3.41,4.89,4.14,6.65,1.41,5.48,1.22,2.89,0.51,2.38,-0.25,2.68,1.72,1.87,3.61,3.63,-2,6.05,3.98
O=C(O[C@H]1CN[C@H](C#Cc2cc3ncnc(Nc4ccc(Cc5ccccc5)cc4)c3s2)C1)N1CCOCC1,-3.86,-0.07,4.05,-0.43,2.3,0.66,5.45,0.74,0.96,1.4,-3.47,0.67,1.13,-0.77,-1.7,-0.97,1.36,-1.59,1.6,0
